Data taken from PubChem BioAssay (NCI).
About 83,000 compounds went through this panel and 20% of them were active in at least one assay; those are over-represented in the sample as a whole.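 Cells were grown in 96-well plates and exposed to the test compound at a single concentration for 48 hours; results are reported as percent growth, with values below 10 considered active.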 Active and inactive are the calls of the source.

Tests used:
Test in all cases: NCI-60 one-dose screen, 48 h (100 = growth as untreated, 0 = no growth, -100 = all killed)
Details in all cases: 10 µM unless noted
[1] = system: NCI-H23 lung
[2] = system: NCI-H226 lung
[3] = system: NCI-H322M lung
[4] = system: HOP-62 NSCLC
[5] = system: HOP-92 NSCLC
[6] = system: NCI-H522 lung
[7] = system: A549/ATCC NSCLC
[8] = system: 786-0 renal
[9] = system: COLO 205 colon
[10] = system: DU-145 prostate
[11] = system: K-562 leukemia
[12] = system: MALME-3M melanoma
[13] = system: MDA-MB-231 breast
[14] = system: RXF 393 renal
[15] = system: SF-268 CNS
[16] = system: SF-295 CNS
[17] = system: SF-539 CNS
[18] = system: UACC-257 melanoma
[19] = system: M14 melanoma

Measured: growth

COC(=O)[C@H](Cc1ccccc1)NC(=O)c1csc([C@@H](C[C@H](C(C)C)N(C)C(=O)[C@@H](NC(=O)[C@H]2CCCN2C)C2CC2)OC(C)=O)n1
active: [5] 8.6% | [6] 0.953% | [9] -26.7% | [10] 7.69% | [11] 1.55% | [13] 6.1% | [16] -4.82% | [17] -24.9% | [19] 1.22%
inactive: [1] 35.9% | [2] 58% | [3] 50.3% | [4] 34.9% | [7] 23.2% | [8] 31.6% | [12] 62.9% | [14] 23.3% | [15] 24.4% | [18] 61.9%

O=C1CNC(c2ccccc2)c2cc(Cl)ccc2N1 (stereo not drawn)
inactive: [1] 93.7% | [2] 89.6% | [3] 95.5% | [4] 92% | [5] 107% | [6] 69.3% | [7] 95% | [8] 109% | [9] 116% | [10] 100% | [11] 93.8% | [12] 90.6% | [13] 94.9% | [14] 99.2% | [15] 98.7% | [16] 103% | [17] 104% | [18] 94.9% | [19] 99.4%

CN(C)C1C(=O)C(C(N)=O)=C(O)C2(O)C(=O)C3=C(O)c4c(O)cccc4C(C)(O)C3CC12.[Cl][Sb]([Cl])[Cl] (stereo not drawn)
inactive: [1] 46.1% | [2] 86.6% | [3] 46.3% | [4] 45.8% | [7] 26.1% | [8] 26.6% | [9] 96.5% | [10] 60% | [11] 22.9% | [13] 79.1% | [14] 59.2% | [15] 29.7% | [17] 20.9% | [18] 30.1% | [19] 37%
active: [5] -5.57% | [6] 4.59% | [12] -21.2% | [16] -3.24%

O=[As](O)(O)c1ccccc1[As](=O)(O)O
inactive: [1] 99.9% | [2] 112% | [3] 121% | [4] 110% | [5] 95.9% | [6] 106% | [7] 91.8% | [8] 119% | [9] 111% | [10] 109% | [11] 107% | [12] 115% | [13] 103% | [14] 120% | [15] 99.3% | [17] 96.3% | [18] 101% | [19] 116%

COC(=O)[C@@H](C)C[C@H](Cc1ccccc1)NC(=O)c1csc([C@@H](C[C@H](C(C)C)N(C)C(=O)C2(NC(=O)[C@H]3CCCCN3C)CCC2)OC(C)=O)n1
active: [5] 2.26% | [6] -13.8% | [9] -59.1% | [10] 2.83% | [11] 2.16% | [13] -13.6% | [16] 6.3% | [17] -10.9% | [19] 5.56%
inactive: [1] 18.6% | [2] 48.7% | [3] 43.6% | [4] 18.8% | [7] 15.2% | [8] 20.9% | [12] 67.1% | [14] 82.9% | [15] 17.6% | [18] 60.2%

COC(=O)CCC1=C(C)c2cc3[n-]c(cc4nc(cc5[n-]c(cc1n2)c(CCC(=O)OC)c5C)C=C4C)cc3C.[Cd+2]
inactive: [1] 19.1% | [2] 19.8% | [3] 95.5% | [4] 65.7% | [7] 56.1% | [8] 75.2% | [9] 22.4% | [12] 20.5% | [13] 34.9% | [14] 65.7% | [15] 11.6% | [16] 61.9% | [17] 62.2% | [18] 78.7% | [19] 57.9%
active: [5] 3.42% | [6] -70.1% | [10] 9.35%

CC(=O)O[C@H](C[C@H](C(C)C)N(C)C(=O)[C@@H](NC(=O)[C@H]1CCCN1C)C(C)C)c1nc(C(=O)N[C@@H](Cc2ccccc2)C[C@H](C)C(=O)O)c(C)s1
active: [6] -24.7% | [11] 9.54% | [17] -3.18% | [19] 4.87%
inactive: [1] 30.3% | [2] 54.8% | [3] 52% | [4] 29.7% | [5] 16.5% | [7] 13.3% | [8] 22.4% | [10] 15.3% | [12] 53.9% | [13] 15.1% | [14] 61.6% | [15] 29.9% | [16] 11% | [18] 38.2%

O=[N+]([O-])c1ccc(OP(=O)(CCl)N(CCCl)CCCl)cc1 (stereo not drawn)
inactive: [1] 108% | [2] 98.9% | [3] 103% | [4] 93.5% | [5] 114% | [6] 74.8% | [7] 102% | [8] 97.9% | [9] 112% | [10] 110% | [11] 97.1% | [12] 109% | [13] 124% | [14] 101% | [15] 104% | [17] 105% | [18] 99.9% | [19] 98.6%
